We go through 67 molecules from ChEMBL document CHEMBL3988442, “University of Dundee, Small-Polar-MMV Screening Library” (2021).

SMILES strings stand for the structures. The whole screen tested about 48,000 compounds, of which about 13,000 (27%) showed an effect of 50% or more. The list shows a part of the results.

The test deals with Wolbachia pipientis. In words: Anti-Wolbachia Cell-Based Screen. It is filed as functional. Also noted: scale not given: in the data most compounds retested in dose-response had high values. As to conditions: 5 µM.
For `Cn1cccc1C(=O)NC[C@H]1C[C@@H]2CN(C(=O)c3ccno3)C[C@H]2O1`, the “Percent Effect” value is given as 1.866%.

In the case of `Nc1nccc(C2CCN(c3cnccn3)C2)n1` (configuration not stated), the “Percent Effect” value stood at 100.6%.

Regarding `CSCCCn1ccnc1-c1cccc(C#N)c1`, the “Percent Effect” value worked out at -12.84%.

`CNc1cc2c(nn1)CCN(C(=O)C1CCCc3ccccc31)C2` (configuration not stated): the “Percent Effect” value is -4.064%.

`COc1ccc(-c2noc([C@@H](C)NC(=O)CC(C)C)c2C(=O)O)cc1`: the “Percent Effect” value is reported as 0.3938%.

As to `CCNC(=O)NC(=O)CN1CCOC(c2ccc(Br)cc2)C1` (configuration not stated), the “Percent Effect” value worked out at -12.38%.

On to `CCOCc1nc(N2CCOCC2)sc1C(=O)NCCCc1ccco1`, for which the “Percent Effect” value is given as 102.3%.

Consider `COc1cccc(C(=O)NCCCN2CCc3ccccc3C2)c1OC`, for which the “Percent Effect” value is -7.552%.

Regarding `c1cnn(CC2CCCN2c2ncnc3c2CCC3)c1` (configuration not stated), the “Percent Effect” value worked out at -39.95%.

As for `Cc1ccc(-c2nnc(CNC(=O)c3cccnc3)o2)cn1`, the “Percent Effect” value was determined as 101.6%.

Regarding `COCCN(Cc1cccs1)C(=O)C1CCCN(C(N)=O)C1` (configuration not stated), the “Percent Effect” value turned out to be 11.05%.

On to `CNC(=O)CCc1cc(C2CCCN2S(C)(=O)=O)nc(C)n1` (configuration not stated), for which the “Percent Effect” value was 95.26%.

Take `CCC(CO)N(Cc1ccccn1)C(=O)c1ccc(F)c(F)c1` (configuration not stated): the “Percent Effect” value is reported as -4.122%.

In the case of `Cc1c(C(=O)N2CCC(N3CCCCC3)CC2)n(C)c2ccc(Cl)cc12`, the “Percent Effect” value is 0.1052%.

Regarding `COc1cccc(-c2noc(CN3CCOCC3C)n2)c1` (configuration not stated), the “Percent Effect” value is 120.5%.

Consider `CC(C)(O)CCc1ccc(C(=O)NCC2CCCOC2)cc1` (configuration not stated), for which the “Percent Effect” value came out at -16.45%.

Turning to `Cn1cc(CCC(=O)N2C[C@H]3CC[C@@H]2CN(Cc2ccccc2)C3)cn1`, the “Percent Effect” value was found to be -15.29%.

`Cc1nc2ccccc2c(=O)n1CCC(=O)N1CCSCC1`: the “Percent Effect” value is -8.454%.

In the case of `Cc1nc(C2CCN(S(=O)(=O)c3ccc4c(c3)CCO4)CC2)n[nH]1`, the “Percent Effect” value is 0.09354%.

Turning to `CC(NCc1nnc2n1CCCC2)c1nc(C(C)(C)C)no1` (configuration not stated), the “Percent Effect” value is reported as 3.435%.

Consider `Cc1ccc(CN(C)CC(=O)NC2(C)CCS(=O)(=O)C2)cc1` (configuration not stated), for which the “Percent Effect” value is given as 2.715%.

For `COc1ccc(CN2CCO[C@H]3CN(C4CCC4)CC[C@H]3C2=O)cc1.O=C(O)C(F)(F)F`, the “Percent Effect” value came out at -4.57%.

Regarding `CCn1cc(CN(C)C(=O)c2cccc(CCC(C)(C)O)c2)cn1`, the “Percent Effect” value is given as -2.58%.

Take `CCc1nnsc1C(=O)N1CCCN(Cc2ccccc2)CC1`: the “Percent Effect” value stood at -10.59%.

For the molecule `O=C(CN1CCS(=O)(=O)CC1)NCc1cccc(Br)c1`, the “Percent Effect” value turned out to be -5.799%.

On to `Cc1nc(C(=O)N(C)CC(F)(F)C(F)(F)F)c2ccccn12`, for which the “Percent Effect” value was 6.68%.

As for `O=C(O)C(F)(F)F.c1cnn(Cc2cn3c(n2)CN(Cc2nccs2)CC3)c1`, the “Percent Effect” value turned out to be 25.66%.

As for `CSCC[C@H](N)C(=O)N1CC(Oc2ccccc2C)C1`, the “Percent Effect” value was -5.947%.

Take `Cc1ccc(-c2nnc(CN3CCN(c4ccccn4)CC3)o2)cc1`: the “Percent Effect” value was determined as 118.2%.

Turning to `CCOc1ccc2nc(CN3CCOC(CN)C3)ccc2c1` (configuration not stated), the “Percent Effect” value is on record as 8.772%.

With `CCn1cnnc1CNC(=O)N1CCN(c2ccccc2Cl)CC1`, the “Percent Effect” value is on record as 101.2%.

`Cc1cccc(COc2ccc(NC(=O)C(C)NC(N)=O)c(C)c2)c1` (configuration not stated): the “Percent Effect” value is reported as -6.983%.

As for `Cc1cccc(N2CCN(CCNC(=O)C(C)n3cncn3)CC2)c1` (configuration not stated), the “Percent Effect” value is given as 8.571%.

As for `CC(C)C(=O)N(C)Cc1nnc2n1CCCCC2`, the “Percent Effect” value is reported as 6.475%.

`COc1ccc(CNc2c(C)nn(C(C)C)c2C)cc1`: the “Percent Effect” value is listed as -4.166%.

Turning to `CC1CCN(CCNC(=O)C2CCN(C(=O)C3CC3)CC2)CC1`, the “Percent Effect” value is 7.892%.

For the molecule `O=C(c1ccnn1-c1ccc2ccccn12)N1CCCC1`, the “Percent Effect” value was found to be 84.68%.

In the case of `O=C(NCCCc1cccs1)N1CCCCC1CCO` (configuration not stated), the “Percent Effect” value is -11.71%.

With `COCCN1C[C@H]2CC[C@@H]1CN(C(=O)CCc1n[nH]c(C)c1C)C2`, the “Percent Effect” value was 0.4749%.

As for `CCC(CO)N(Cc1ccc(F)cc1)Cc1c(C)nn(C)c1Cl` (configuration not stated), the “Percent Effect” value turned out to be 108.6%.

`CC/N=c1\nc(NCC)nc2n1C(O)(Nc1ccc(C)cc1C)CS2` (configuration not stated): the “Percent Effect” value is listed as 134.3%.

Take `CN1CC(NC(=O)CCCc2cc(Cl)sc2Cl)CCC1=O` (configuration not stated): the “Percent Effect” value was -9.281%.

On to `O=C(CSCC1CC1)N1CCCC(c2nccn2Cc2ccccn2)C1` (configuration not stated), for which the “Percent Effect” value amounted to -4.276%.

Regarding `Cc1cccc(-c2noc([C@@H]3C[C@@H](O)CN3Cc3ccc(CO)o3)n2)c1`, the “Percent Effect” value was found to be 5.801%.

For `COCC(=O)N1CCCn2c(CN3CCCCC3)nnc2C1.O=C(O)C(F)(F)F`, the “Percent Effect” value is -12.43%.

Consider `CCOc1ccc(Cl)c(C(=O)N2CCCN(CC(N)=O)CC2)n1`, for which the “Percent Effect” value turned out to be 93.33%.

For the molecule `CN(Cc1ccccc1)c1ncccc1CNC1CCCC1`, the “Percent Effect” value is -55.14%.

With `CS(=O)(=O)NCC1CCCN(c2ccc(C(F)(F)F)cn2)C1` (configuration not stated), the “Percent Effect” value is 7.899%.

Regarding `CNC(=O)c1cccc(CNC2CCCSc3ccccc32)c1` (configuration not stated), the “Percent Effect” value was -0.5699%.

`COc1cccc(-c2nc(C)c(C(=O)N[C@@H](C)C(=O)O)s2)c1`: the “Percent Effect” value was found to be -5.733%.

For the molecule `COCCn1cnc2c(F)cc(Br)cc2c1=O`, the “Percent Effect” value worked out at 109.9%.

As for `Cc1nnc(SCCC(=O)N(C)Cc2ccc(F)cc2Cl)[nH]1`, the “Percent Effect” value came out at 5.698%.

As to `COc1cc(N2CCc3ncnc(-c4ccoc4)c3CC2)ncn1`, the “Percent Effect” value is reported as -1.629%.

As to `Cc1ccccc1NC(=O)CNC(C)COc1ccccc1` (configuration not stated), the “Percent Effect” value is on record as -5.07%.

For the molecule `O=C(c1ccncn1)N1CCO[C@H]2[C@@H](OCc3cccnc3)CC[C@@H]21`, the “Percent Effect” value is given as -20.63%.

As for `Cn1cncc1CN1CCC2(CCCN2c2ncccn2)CC1.O=C(O)C(F)(F)F`, the “Percent Effect” value is recorded as 7.027%.

For the molecule `O=C(NCC1OCCc2cn(CC3CCOCC3)nc21)c1ccsc1.O=C(O)C(F)(F)F` (configuration not stated), the “Percent Effect” value stood at -9.912%.

As for `COCCn1cc2c(n1)C(CNCc1ccco1)OCC2.O=C(O)C(F)(F)F.O=C(O)C(F)(F)F` (configuration not stated), the “Percent Effect” value is recorded as 3.436%.

Consider `CSC1(CNC(=O)c2cccc(-n3cccn3)c2)CCOCC1`, for which the “Percent Effect” value came to 126.6%.

For the molecule `CC(C)(C)c1n[nH]c(C2CN(C(=O)CCC3CC3)CCO2)n1` (configuration not stated), the “Percent Effect” value is on record as -7.383%.

Turning to `COC(=O)[C@@H]1C[C@H](NC(=O)c2cc(=O)[nH]c3ccc(C)cc23)CN1C`, the “Percent Effect” value came out at 103.5%.

Regarding `CCOc1ccc(Cl)c(C(=O)N2CCN(C(=O)OC)CC2)n1`, the “Percent Effect” value was 106.5%.

Turning to `Cc1cncc(C2CCN(Cc3ccsc3)CC2)n1`, the “Percent Effect” value is 117.4%.

Turning to `O=S(=O)(c1c(F)cccc1F)N1CCC(Cn2cccn2)CC1`, the “Percent Effect” value is 15.84%.

As to `CC(C)c1noc(C(C)N2CCN(Cc3ccco3)CC2)n1` (configuration not stated), the “Percent Effect” value is -4.875%.

Consider `CN(C)CCO[C@H]1C[C@@H](O)C12CCN(c1ncccc1Cl)CC2`, for which the “Percent Effect” value was determined as -1.379%.

As to `Nc1nccnc1C(=O)N(Cc1ccco1)CC1CCCO1` (configuration not stated), the “Percent Effect” value amounted to 3.477%.
